# In PubChem BioAssay (NCI):
# This is part of a sample that, as a whole, favours compounds with a hit. Of some 79,000 tested, about 15% had one in any assay. Unmarked numbers belong to inactive results. Activity calls are given as the source filed them. No stated cut-off is given here; in the data, active means growth inhibition above about 70%; inactive means the rest.
# Key:
# [1] = NCI Yeast Anticancer Drug Screen. Data for the rad50 strain (AID 155);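 further: 0% = growth of vehicle-only cultures of the same strain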; conditions: S. cerevisiae rad50 strain growth inhibition, active compounds read high
# Method in brief: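 Compounds were tested on a yeast strain with an engineered DNA damage repair alteration; the reported value is growth inhibition normalised to vehicle treatment.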
# [2] = NCI Yeast Anticancer Drug Screen. Data for the mec2-1 strain (AID 157); conditions: S. cerevisiae mec2-1 strain, active compounds read high
# Method in brief: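 Readout is yeast growth inhibition, normalised to vehicle-treated controls, in the mec2-1 strain exposed to compound.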
# [3] = NCI Yeast Anticancer Drug Screen. Data for the sgs1 mgt1 strain (AID 161);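 further: 0% = growth of cultures given vehicle only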; conditions: S. cerevisiae sgs1 mgt1 strain, active compounds read high
# Method in brief: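 Compounds are added to genetically altered yeast, and growth is compared with cultures given vehicle alone to give percent inhibition.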
# [4] = NCI Yeast Anticancer Drug Screen. Data for the cln2 rad14 strain (AID 165);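 further: 0% = growth equal to vehicle treated cultures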; conditions: S. cerevisiae cln2 rad14 strain, active compounds read high
# Method in brief: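 Relative to vehicle controls, growth inhibition of compound-treated cln2 rad14 yeast was recorded.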
# [5] = NCI Yeast Anticancer Drug Screen. Data for the bub3 strain (AID 167); conditions: S. cerevisiae bub3 mutant strain, active compounds read high
# Method in brief: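 Growth of a checkpoint-deficient yeast mutant is measured after compound exposure. Values represent inhibition relative to vehicle.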
# [6] = NCI Yeast Anticancer Drug Screen. Data for the mlh1 rad18 strain (AID 175); conditions: S. cerevisiae mlh1 rad18 strain growth inhibition, active compounds read high
# Method in brief: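 Test agents were incubated with a yeast strain of defined genotype (DNA damage repair defect). Inhibition of growth was derived by comparison with vehicle-exposed cultures.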
# [7] = at 5.0 µM (retest, dose inferred, filed as 0.5)
# [8] = at 50.0 µM (retest, dose inferred, filed as 5.0)
Compound,"growth inhibition [1, 7]","growth inhibition [1, 8]",growth inhibition ([1]; at 50.0 µM),"growth inhibition [2, 7]","growth inhibition [2, 8]",growth inhibition ([2]; at 50.0 µM),"growth inhibition [3, 7]","growth inhibition [3, 8]",growth inhibition ([3]; at 50.0 µM),"growth inhibition [4, 7]","growth inhibition [4, 8]",growth inhibition ([4]; at 50.0 µM),"growth inhibition [5, 7]","growth inhibition [5, 8]",growth inhibition ([5]; at 50.0 µM),"growth inhibition [6, 7]","growth inhibition [6, 8]",growth inhibition ([6]; at 50.0 µM)
CC(C)NC(=O)O/N=C1\CCC2[C@@H]3CC=C4C[C@@H](OC(=O)NC(C)C)CC[C@]4(C)C3CC[C@]12C (some centres not stated),88% (active),77% (active),83% (active),91% (active),67%,83% (active),90% (active),73% (active),92.3% (active),95% (active),75% (active),81.2% (active),83% (active),72% (active),91.2% (active),91% (active),71% (active),92% (active)
O=C(O)/C=C/c1c2ccccc2cc2ccccc12,41%,96% (active),97.1% (active),16%,98% (active),96.5% (active),27%,97% (active),94.7% (active),9%,96% (active),96.9% (active),71% (active),96% (active),97.3% (active),47%,97% (active),97.5% (active)
O=c1c(Cl)nsnc1Cl,100% (active),100% (active),99.6% (active),100% (active),100% (active),99.7% (active),100% (active),100% (active),99.6% (active),99% (active),100% (active),98% (active),100% (active),100% (active),99.7% (active),99% (active),100% (active),99.4% (active)
CCOC(=O)NC(NNc1ccc([N+](=O)[O-])cc1[N+](=O)[O-])(C(F)(F)F)C(F)(F)F,1%,99% (active),97.3% (active),-3%,99% (active),98.2% (active),6%,99% (active),98.4% (active),21%,98% (active),98.7% (active),19%,97% (active),98% (active),4%,98% (active),98.5% (active)
CC(C)C1=CC23CCC4C(C)(C(=O)O)CCCC4(C)C2CC1C(C(=O)O)C3C(=O)O (configuration not stated),80% (active),99% (active),98.4% (active),89% (active),99% (active),98.1% (active),52%,98% (active),94.9% (active),86% (active),99% (active),98% (active),84% (active),99% (active),97.6% (active),88% (active),98% (active),96% (active)
C/C=C/C(=O)N1c2ccccc2CC1c1c(C)[nH]c2ccccc12 (configuration not stated),7%,90% (active),94.3% (active),3%,96% (active),94.8% (active),3%,95% (active),94.3% (active),2%,86% (active),96% (active),6%,86% (active),95.5% (active),22%,96% (active),96.6% (active)
Cc1cccc(N=Nc2ccc(O)cc2)c1,-152%,98% (active),99.6% (active),-58%,98% (active),99.5% (active),-71%,98% (active),99.4% (active),-71%,98% (active),98.6% (active),-72%,97% (active),98.5% (active),-154%,98% (active),99.3% (active)
c1ccc(B2OC(c3ccccc3)C(c3ccccc3)O2)cc1 (configuration not stated),-19%,-12%,3.35%,-18%,-21%,-0.45%,-7%,-9%,10.8%,24%,7%,5.85%,-4%,-3%,11.2%,-13%,9%,8.85%
O=C1c2ccccc2C(=O)c2c1cc(O)c(O)c2O,17%,95% (active),83.2% (active),20%,92% (active),77.5% (active),23%,95% (active),81.5% (active),2%,88% (active),59.2%,13%,91% (active),70.7% (active),35%,95% (active),82% (active)
O=C(CNC(=O)OCc1ccccc1)NNc1ccccc1Cl,95% (active),98% (active),98.7% (active),94% (active),99% (active),98.5% (active),98% (active),99% (active),97.1% (active),97% (active),98% (active),98.7% (active),98% (active),96% (active),99.2% (active),98% (active),99% (active),99.3% (active)
O=C(CNS(=O)(=O)Cc1ccccc1)NCC(=O)NNc1ccccc1,12%,55%,59.5%,1%,29%,29.4%,-5%,63%,58.2%,12%,40%,44.4%,1%,53%,20.1%,31%,76% (active),81.7% (active)
O=C(CSc1nnc(Cc2ccccc2)o1)Nc1cccc(Cl)c1,-20%,91% (active),77% (active),14%,85% (active),70% (active),-2%,86% (active),82.2% (active),24%,91% (active),78% (active),1%,95% (active),77.5% (active),9%,93% (active),78.8% (active)
CC1(C)C/C(=N/NC(N)=S)C(=NO)/C(=N\NC(N)=S)C1,6%,60%,75% (active),2%,40%,62%,9%,61%,77.4% (active),-13%,27%,23.4%,0%,34%,76.8% (active),2%,59%,74.5% (active)
O=C1CSC(=S)N1c1cccc(Cl)c1,20%,28%,40.5%,15%,23%,86% (active),13%,94% (active),79.6% (active),9%,73% (active),19.4%,8%,92% (active),70.2% (active),24%,48%,91.7% (active)
CCCCN(CCCC)CCC(=O)c1ccc2c(ccc3ccccc32)c1,19%,99% (active),96.3% (active),7%,99% (active),95.5% (active),20%,99% (active),98.8% (active),21%,99% (active),87% (active),47%,98% (active),99% (active),12%,99% (active),98.8% (active)
CC(C)(C)c1ccc(C(=O)C[n+]2ccc(Cl)c3ccc(Cl)cc32)cc1,0%,98% (active),99% (active),1%,99% (active),99.3% (active),0%,99% (active),62.9%,-2%,97% (active),53.5%,2%,98% (active),-1.75%,1%,99% (active),99.2% (active)
COc1ccc(/C(Cl)=C(/c2ccc(O)cc2)c2ccc(OCCN(C)C)cc2)cc1,40%,40%,91.8% (active),32%,32%,87.7% (active),42%,42%,92.3% (active),34%,34%,89.3% (active),26%,26%,88.6% (active),27%,27%,88.8% (active)
O=c1c(Cl)c(Cl)c(=O)c2sc3cc(Cl)ccc3[nH]c1=2,6%,51%,95.5% (active),3%,27%,95% (active),-3%,46%,88% (active),2%,7%,95% (active),6%,19%,95.5% (active),2%,59%,96.9% (active)
S=c1sc2nc(Cl)nc(Cl)c2s1,99% (active),99% (active),87.1% (active),100% (active),99% (active),88.3% (active),100% (active),99% (active),89.5% (active),97% (active),99% (active),89.5% (active),100% (active),100% (active),87.4% (active),99% (active),98% (active),89.3% (active)
